# The full list was thinned out, with hits kept by preference.
# Pf Dd2 inh: blocks in vitro growth of P. falciparum Dd2 | P. falciparum Dd2 growth, SYBR Green, 72 h | Potency, µM (doses to about 28.9 µM), inactives show at the top dose activity, negative = inhibition, actives largely listed as inhibitors | 120,000 compounds, 4.3% hits | AID 1347417; active means well fitted inhibition curve with a large enough effect;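 further: plate controls were DMSO vehicle for no effect and reference drug for full effect; nearly all actives have a fitted effect of over 65% in size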
#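 Infected erythrocytes (Dd2, 0.3% parasitemia, 2.5% hematocrit final) are added to compound in RPMI-1640/Albumax II medium, grown 72 h at 37C in low oxygen, then lysed with saponin/Triton-X containing SYBR Green and read by fluorescence.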
# Numbers without * were called inactive; i = inactive; ! = not active in a repeat; [ ] = remark or other dose. Potency means the concentration at half of the fitted maximal effect.
SMILES,Pf Dd2 inh
CN1CCN([C@@H]2[C@H](O)[C@H](CO)O[C@@H]2CNS(=O)(=O)c2cccs2)CC1,24%
O=[S+]([O-])(c1ccccc1)N1CC2(COCCN(Cc3ccncc3)C2)C1,22%[44.1 µM]
COc1ccc(CCC(=O)N2CCC3(CC2)CC(Cc2nc(-c4cnccn4)no2)CCO3)cc1 (centres undefined),i
CC(C)NC(=O)Cc1ccc(N(Cc2ccccc2)C(=O)c2ccco2)cc1,i
Cc1ccc(C(=O)N2CCn3c(nnc3-c3ccncc3)C2)cc1,0%
COc1ccc2[nH]c3c(c2c1)CCNC31CCN(C(=O)c2ccsc2)CC1,-23%
CC(C)CN(CC(C)C)c1nnc(NC(=O)Nc2cccc(C(F)(F)F)c2)s1,11µM*
CC1=C(C(N)=O)C(c2ccc(C(C)C)cc2)n2nc(SCc3ccccc3F)nc2N1 (centres undefined),7%
O=C(CC1CC1)N[C@@H]1CN(Cc2ccccc2)C[C@H]1CO,1%
Cc1cc(C)cc(C(=O)NCc2nnc3ccc(-c4ccccc4)nn23)c1,i
Cc1ccc(-n2ncc(C(=O)N3CCN(C(=O)c4ccco4)CC3)c2C2CCN(C(=O)OC(C)(C)C)CC2)cc1,-19%
CCOc1ccccc1N1CC(c2nc3ccccc3n2CCCCOc2cc(C)ccc2C)CC1=O (centres undefined),-12%
Cc1ncoc1C(=O)NCc1cccnc1N(C)Cc1ccccc1,-8%
Cc1ccc(OCC(=O)NCCC2CCN(C(=O)Nc3ccccc3C)CC2)cc1,-19%
COc1ccc(C(=O)N2[C@@H]3CC[C@H]2CC(NC(=O)c2ccc(F)cc2)C3)cn1 (some centres undefined),i
Cc1occc1C(=O)N[C@@H]1CN(S(C)(=O)=O)C[C@H]1CN(C)C,4%
CSCC(=O)N[C@H]1CCN2C(=O)N(c3cccc(SC)c3)C(=O)[C@@H]2C1,-9%[44.1 µM]
O=C(CCc1nc2ccccc2s1)N[C@@H]1CCOC[C@H]1OCCO,0%
Cc1ccccc1C(=O)N1CCC2(CC1)CC(=O)N(c1ccccc1)c1ccccc1O2,i
COc1cccc(NC(=O)Cn2nc(N3CCN(c4ccccc4)CC3)ccc2=O)c1,-10%
COCC1CN(C(C)=O)CC12CCN(C(=O)c1cccc(Cl)c1)CC2 (centres undefined),-18%
COc1ccccc1Nc1ncc2c(n1)CCN(Cc1cc(F)cc(F)c1)C2,28%
CCOc1ccccc1NS(=O)(=O)c1c(-c2ccc(C)cc2)csc1C(=O)OC,10µM*
O=C1NCCCCCCN(C(=O)c2cnccn2)[C@H]2C[C@H](c3nc(-c4cccnc4)no3)C[C@@H]12,-23%
CNC(=O)c1ccc(Nc2nnc(-c3ccc(C)c(S(=O)(=O)N(C)C)c3)c3ccccc23)cc1,-11%
SMILES,Pf Dd2 inh
O=C(NC1CCCCC1)N[C@H]1CCN2C(=O)c3cc(-c4ccccc4)ccc3NC(=O)[C@H]12,8%[44.1 µM]
O=C(c1ccc(N2CCCC2=O)cc1)N1CCC2(CC1)OCCCC2O (centres undefined),-11%
O=C(c1cccnc1)N1CCC2(CC1)CC(OCC1CC1)CCO2 (centres undefined),i
COc1nc2c(cc1CNC(=O)CC1CC1)C(=O)N(C1CCCC1)C2,-17%
CC(=O)N1CC2(CCCN(CC3CCCCC3)C2)Cc2ccccc21 (centres undefined),10µM*
O=C(NCCc1ccccc1)c1cnn(-c2ccc(F)cc2)c1-n1cccc1,4%
CNC(=O)[C@@H](c1ccccc1F)N1CCC[C@H]1C(=O)NCc1cccnc1,11%
CCC(=O)N1CCCCCCn2c(nnc2-c2ccc(F)cc2)CC1,-8%
O=c1[nH]c(C2CCCN(Cc3cccc4ccccc34)C2)nn1-c1ccc(Cl)cc1 (centres undefined),11%
O=C1NCCCCCCN(C(=O)NC2CCCCC2)[C@H]2CCCC[C@@H]12,i
COc1ccc(OCC(O)CN2CCC(O)CC2)c(CN(C)Cc2csc(C)n2)c1 (centres undefined),-14%
CC(=O)NCC(c1ccc2c(c1)OCO2)N1CCN(c2ccccc2)CC1 (centres undefined),-2%
O=C(Nc1ccc2[nH]ccc2c1)c1cnc2c(c1)N([S+](=O)([O-])c1cccnc1)CCC2,i
O=C1CCN(C(=O)c2ccsc2)CCCCCCN1,4%
CCN1c2cc(C(=O)Nc3ccc(OC(F)(F)F)cc3)ccc2C(=O)N2CCCCC21 (centres undefined),1.8µM*
O=C(N[C@@H]1CN(Cc2ccccn2)CCC[C@H]1O)c1ccc(OCc2ccccc2)cc1,2.5µM*
O=c1[nH]c(C2CCN(Cc3ccc(-c4cccnc4)cc3)CC2)nc2ccc(F)cc12,4.5µM*!
COc1cccc(-c2cn3c(n2)N(C(=O)C2CCCC2)CCC3)c1,8.9µM*
COc1ccc(CN2CC[C@@](C)(O)[C@H](N3CCCC3)C2)cc1,21%[5.79 µM]
COc1cccc(CNC(=O)C(C)(C)C2CCOCC2)c1OC,6%
O=C(c1cccs1)c1cn(CCOc2ccccc2Cl)c2ccccc12,3.2µM*
Cc1ccc(SC2CCN(Cc3nc(CCc4ccccc4)no3)CC2)cc1,-16%
CCOC(=O)c1ccc(NC(=O)CN2C(=O)C(C)(C)c3ccccc32)cc1,15%
Cc1cccc(N2Cc3c(ncnc3N3CCOCC3)CN(C)C2=O)c1,-8%
Cc1nnc(SCC(=O)Nc2ccc(N(C)C)cc2)[nH]c1=O,11µM*
SMILES,Pf Dd2 inh
CC(C)n1c(CCNC(=O)CC[C@H]2NC(=O)c3ccccc3NC2=O)nc2ccccc21,-19%
Cc1cc(Cn2cc3c4c(cccc42)[C@H](CC(C)C)N[C@H](C(=O)NCc2nccs2)C3)no1,-7%
CC(C)CN1CCNC(=O)C1CC(=O)O (centres undefined),1%
Cc1cnc(CC2CCCN(C(=O)CCc3c[nH]c4ccccc34)C2)n1C(C)C (centres undefined),4.5µM*
Cc1ccccc1-n1c(/C=C/c2c(C)[nH]c3ccccc23)nc2ccccc2c1=O,3.2µM*
CN(C)c1cccc(Oc2nnnn2[C@H]2CO[C@H]3[C@@H]2OC[C@@H]3NC(=O)c2cncnc2)c1,-21%
COC(=O)[C@@H](Cc1cccnc1)NC(=O)[C@H]1CN(C(=O)c2cccnc2)CCN1C(=O)C1CCCCC1,1%
Cc1cccc2c1nc1n2[C@@H](CNCc2nc3ccccc3n2C)COC1,-18%[44.1 µM]
CN1CCC([C@@H]2CN(C(=O)NCCc3ccccc3)C[C@H]2C(N)=O)CC1,0%
COC(=O)[C@@H]1Cc2c([nH]c3ccccc23)[C@H]2C[C@@H](NC3CC3)C[C@@H](c3ccc(F)cc3)N21,4.5µM*
O=C(O)Cn1ccc2cc(OCc3cccc(-c4ccc(F)cc4F)c3)cnc21,-12%[44.1 µM]
O=C(Nc1cccc(F)c1)[C@@H]1C[C@@H](c2ccc(F)cc2)N([S+](=O)([O-])c2ccccc2)C1,-27%
COC(=O)c1cccc(C(=O)N2CCC(Cc3nc(-c4cnccn4)no3)CC2)c1,i
N#Cc1cccc(CN2CCCC(c3nc(-c4cccnc4)no3)CCNC(=O)CC2)c1 (centres undefined),5µM*
CCOC(=O)c1cc(-c2ccccc2)n(CC(=O)NCc2ccc(C)cc2)c1C,-12%
O=C(c1cccnc1)N1CCC(OC2CCN(Cc3ccccc3)CC2)CC1,-16%
O=S(=O)(c1ccc(Cl)cc1)c1nnn2c1nc(NCc1ccc(F)cc1)c1ccccc12,117%
COc1ccc(-c2cc(-c3cccc(CO)c3)cn3cncc23)cn1,4µM*
CCOc1ccc2c(n1)CCN(C(=O)c1ccccc1OC)C2,20%
CCN1c2cc(C(=O)Nc3ccc(OC)cc3)ccc2C(=O)N2CCCCCC21 (centres undefined),i
CCc1cc(=O)n(CC(=O)Nc2cccc(Br)c2)c(N2CCOCC2)n1,i

# Screens from PubChem.
